# Mtb FBA inh = Mtb FBA enzyme inhibitors, primary screen, biochemical, fluorescence, strain H37Rv | purified M. tuberculosis FBA, fluorescence read-out | 2.3% of 360,000 active | inhibition, % at 1 µM; in the data active = inhibition above about 27%;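 also: 0% = vehicle and 100% = reference inhibitor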
# Target sequence (P9WQA3 whole entry, looked up): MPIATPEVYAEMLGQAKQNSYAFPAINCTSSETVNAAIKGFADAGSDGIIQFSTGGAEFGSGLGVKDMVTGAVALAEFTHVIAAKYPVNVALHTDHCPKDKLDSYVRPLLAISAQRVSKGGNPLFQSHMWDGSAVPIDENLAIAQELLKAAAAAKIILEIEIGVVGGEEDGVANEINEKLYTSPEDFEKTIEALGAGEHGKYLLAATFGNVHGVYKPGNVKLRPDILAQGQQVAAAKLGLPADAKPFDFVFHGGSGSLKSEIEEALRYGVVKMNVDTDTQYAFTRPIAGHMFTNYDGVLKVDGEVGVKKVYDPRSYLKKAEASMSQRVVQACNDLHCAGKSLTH
# PfHsp40 rescue = rescue of yeast from PfHsp40 toxicity, primary screen, S. cerevisiae, ATP luminescence; AID 504582, 2011; 0.68% of 340,000 active; S. cerevisiae expressing PfHsp40, growth rescue; growth rescue, % at 12.5 µM; in the data active = growth rescue above about 28%, passing the limit was not always enough;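 also: yeast W303a lacking pdr1 and pdr3 grown in galactose medium; growth measured after three days at 30 °C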
# GDH-TPI inh = GDH-TPI coupling enzyme inhibitors, primary screen, artefact control for M. tuberculosis FBA inhibitor project, biochemical, absorbance, full deck | GDH-TPI coupled enzyme counterscreen, NADH absorbance | inhibition, % at 4.8 µM | 1.2% of 360,000 active; in the data active = inhibition above about 30%;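 also: 0% = DMSO wells and 100% = wells lacking the enzyme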
# BJeLR lethal = MLPCN primary cell-based screen for lethality selective to Ras in HRASV12 cells | BJeLR (HRASV12) viability, CellTiter-Glo ATP luminescence, 48 h | inhibition, % (no concentration beside the values) | 0.17% of 300,000 active | AID 1554, 2009; in the data active = inhibition above about 50%
# PrPC surface inh = inhibitors of human cell surface prion protein PrPC, primary screen, cell-based, TR-FRET; Major prion protein (Homo sapiens), P04156; TR-FRET read-out; inhibition, % at 13.8 µM; 0.43% of 370,000 active; AID 720596, 2013; in the data active = inhibition above about 24%; also: 0% = median of the test wells and 100% = reference compound wells
# PrP UTR inh = inhibition of PrP 5' UTR reporter expression | cell-based PrP 5' UTR mRNA reporter, plate reader | inhibition, % (no concentration beside the values) | 0.35% of 340,000 active | AID 488862, 2010; in the data active = inhibition above about 52%; also: 0 = median of the neutral control wells
# Numbers without * were called inactive; / = no result given; + = active, no number. Rows were chosen to be rich in hits. Some 4.5% of all compounds tested hit in one or more screens of this group.
SMILES,Mtb FBA inh,PfHsp40 rescue,GDH-TPI inh,BJeLR lethal,PrPC surface inh,PrP UTR inh
C=CCN(C)C(C#CCCCC)c1ccccc1 (centres undefined),/,/,/,/,-4.2,/
COc1ccccc1Cc1c(-c2ccco2)nc2c3ccccc3ccn12,/,/,/,/,8.6,/
COc1cccc(C(=O)C2CCCN(C(=O)c3ccccc3Cl)C2)c1 (centres undefined),-5.1,0.0,-1.5,1.6,-3.4,-0.4
c1ccc(-c2c[nH]c3ccc(OCCN4CCOCC4)c(-c4ccccc4)c23)cc1,/,/,/,/,-3.7,/
CCOC(=O)[C@]12CCCC=C1N(Cc1ccc(OC)cc1)C(=O)[C@@H]2CC(=O)N1CCN(C(=O)C2CC2)CC1,/,/,/,/,-2.8,/
CC(=O)Nc1ccc(C(=O)NCC(c2ccco2)N(C)C)cc1 (centres undefined),3.9,0.0,-8.0,-3.6,-12.6,-5.3
CCN(CC)C(=O)COc1ccc(/C=N/NC(=O)c2cc(-c3ccccc3OC)nc3ccccc23)cc1OC,-0.7,1.6,42.4*,7.3,2.8,-34.0
CSc1nc2ccc(NC(=O)c3ccco3)cc2s1,-4.3,2.3,20.7,-8.3,10.9,-95.7
N#Cc1c(NC(=O)c2cc(C3CC3)on2)sc2c1CCC2,1.2,2.0,33.6*,2.8,-1.0,-18.3
CC(=O)c1cc2c(O)c(O)ccc2o1,4.1,-0.7,3.2,19.3,2.8,-2.6
CC1(C)Cc2c(sc3[nH]c(=S)n(Cc4ccco4)c(=O)c23)CO1,-3.8,3.4,37.5*,7.9,5.3,-13.1
Cc1c(C)c2c(OCC(=O)N3CCC[C@H]3C(=O)O)cc3c(c2oc1=O)CCC(C)(C)O3,+,2.0,13.2,-5.7,-8.5,-34.2
CCOC(=O)c1c2c(n(-c3ccc(OC)cc3)c1C)C(=O)C(=O)c1ccccc1-2,-7.1,85.3*,11.5,/,/,-43.3
CN1/C(=C\C(=O)COC(=O)c2ccc([N+](=O)[O-])o2)C(C)(C)c2ccccc21,3.7,35.9*,3.8,-0.1,-6.2,-3.6
CCc1nc2ccc(C(=O)NCCCN3CCN(c4ccc(F)cc4)CC3)cc2nc1CC,4.1,0.0,0.9,2.5,-3.5,1.8
COc1ccc(-c2ccc3oc(-c4ccc(OC)cc4)c(C#CCO)c3c2)cc1,16.1,0.9,31.5*,24.9,5.9,16.5
Cc1c(C(=O)N2CC(C)OC(C)C2)[nH]c2ccc(Br)cc12 (centres undefined),-1.5,2.2,1.3,-0.8,27.6*,-24.6
Nc1nc(N)c2c(ccc3nccc32)[nH]1,114.5*,-0.3,21.0,66.0*,5.0,5.4
C/C(=N\Nc1ccc(Cl)c(C(=O)O)c1)c1ccccn1,1.1,0.7,37.4*,-4.8,4.1,-15.4
CC(=O)c1sc2nc(-c3cccs3)cc(C(F)(F)F)c2c1N,+,5.8,17.6,1.7,-8.9,-13.6
CCOC(=O)[C@]12CCCC=C1N(Cc1ccc(Cl)cc1Cl)C(=O)[C@H](CC(=O)N1CCOCC1)C2,/,/,/,/,4.8,/
NNC(=O)/C(=C/c1cccs1)NC(=O)c1ccccc1Cl,-3.0,0.6,42.7*,-0.2,3.8,-19.7
C[C@H](O)[C@@H]1CN2CCc3c([nH]c4c(-c5ccc6c(c5)OCO6)cccc34)[C@@H]2C[C@@H]1N(C)C(=S)NCCc1ccccc1,/,/,/,/,-2.3,/
CCOC(=O)Cn1cc(CN2C(C(=O)OC)CN(CCO)CCS2(=O)=O)nn1 (centres undefined),/,/,/,/,4.8,/
CC1CCN(C(=O)CN2C(=O)c3cccc4cccc(c34)C2=O)CC1,21.4,-1.2,35.4*,-3.3,-20.8,-5.9
SMILES,Mtb FBA inh,PfHsp40 rescue,GDH-TPI inh,BJeLR lethal,PrPC surface inh,PrP UTR inh
Cc1ccc(CN2CCCCC(NC(=O)C(C)(C)C)C2=O)cc1 (centres undefined),/,/,/,/,9.2,/
Cc1[nH]c2ccccc2c1/C=N/NC(N)=S,-0.8,0.2,37.0*,13.6,-6.2,-5.4
C=CCC1c2cccc(C(=O)O)c2C(=O)N1c1ccc(Cl)cc1 (centres undefined),1.4,133.1*,16.6,4.4,3.4,-19.7
COc1ccc(S(=O)(=O)NC2CC3CCC2C3)cc1Br (centres undefined),1.0,80.9*,2.5,-6.4,7.6,-18.5
Cn1c2ccccc2c(=O)c2cc(NCCCN3CCOCC3)ccc21,+,-2.1,22.9,/,14.1,-65.1
Cc1ccc2cc3cc(C(=O)NC4CC4)oc3nc2c1,18.5,4.1,48.7*,-6.5,-18.9,-56.1
CC1CCN(S(=O)(=O)c2ccc(C(=O)NNC(=O)C3CC3)cc2)CC1,8.4,124.4*,5.9,2.1,1.2,-5.4
COCCNc1nc(N)c([N+](=O)[O-])c(NCC2CCCO2)n1 (centres undefined),-3.1,-0.4,37.9*,10.2,-1.2,-11.0
COc1ccccc1-c1ccc(SCc2ccc(F)cc2)nn1,-3.5,6.1,8.5,-4.4,2.5,-16.5
CCCCc1ccc(-n2c(Cc3cccs3)n[nH]c2=S)cc1,-0.4,304.9*,-6.8,3.7,3.3,-10.2
COc1ccc(NC(=O)CN(C)S(=O)(=O)c2ccc3[nH]c(=O)oc3c2)cc1,5.0,0.2,7.8,56.2*,1.5,-8.9
CN(C)[C@H]1CCN(c2ccc3c(c2)O[C@H]2CCN(C2)S3(=O)=O)C1,/,/,/,/,-3.9,/
CCn1c2ccccc2c2nc3ccccc3nc21,2.3,4.6,19.1,-0.7,/,2.8
O=C(O)CC/C(=C/c1cccc(NC(=O)c2ccccc2Cl)c1)c1nc2ccccc2s1,12.3,0.2,37.0*,/,2.1,-3.1
Cc1[nH]n(-c2ccccc2)c(=O)c1C(=O)c1ccccc1,1.4,1.2,5.7,7.0,-3.3,-13.0
COc1ccc(-c2oc3ccc(-c4ccc(OC)nc4)cc3c2C#CC2(O)CCCCC2)cc1,7.5,-0.6,31.5*,-12.0,7.0,-8.5
Cc1ccc(N(CC(=O)NC2CCCCC2)S(=O)(=O)c2c(C)noc2C)cc1,2.9,-0.1,5.2,4.0,-1.3,0.4
OC[C@H]1CC[C@@H]2O[C@H](CCc3ccc(-c4ccc(F)cc4)cc3)[C@@H](n3cc(C4CC4)nn3)C[C@@H]2O1,/,/,/,/,-0.6,/
CN1C2=NC(c3ccccc3)CC(=O)N2/C(=C\c2ccccc2)C1c1ccccc1C(F)(F)F (centres undefined),/,/,/,/,2.1,/
COC(=O)[C@]1(CNC(C)=O)CC(=O)N(C)[C@@H]1c1ccccc1,/,/,/,/,1.5,/
O=C(CN1C(=O)c2ccccc2S1(=O)=O)c1ccccc1,1.9,-0.9,2.9,11.6,-1.7,32.0
C/C=C(/C)C(=O)Nc1cccc(C2=NOC3(C2)C[C@H](C(N)=O)N(C(=O)c2ccccc2)C3)c1 (some centres undefined),3.1,0.0,7.4,7.4,2.7,1.6
O=C(NC1CCS(=O)(=O)C1)c1ccc2c(c1)OCO2 (centres undefined),-2.9,44.2*,-1.1,-1.6,-8.3,-30.2
N#Cc1ccccc1NC(=O)c1ccccc1OCC(=O)Nc1ccc2c(c1)oc1ccccc12,0.9,0.2,10.6,12.9,-3.0,-26.0
CN1C(=O)c2cc(NC(=O)Nc3ccccc3)ccc2OC[C@H]2O[C@@H](CC(=O)NC3CCC3)CC[C@@H]21,/,/,/,/,-6.2,/
CN(C(=O)NC1CCCCC1)[C@H]1C[C@H]2c3[nH]c4ccccc4c3CCN2C(=O)[C@H]1CO,151.8*,/,17.5,/,-11.0,/

# Screens: PubChem, several laboratories
